Assay outcomes (PubChem BioAssay)
EWS-Fli inh: EWS/Fli transcriptional activity inhibition. A673 NR0B1-luciferase reporter, viability-normalised. 350,000 compounds, 0.67% hits. inhibition, % at 12.6 µM;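 active = mean inhibition of at least 50% after viability correction, with every replicate also passing that limit; inconclusive = mean reaches 50% but only one of two replicates passes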;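 note: firefly luciferase signal divided by Alamar Blue viability fluorescence both relative to DMSO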
F508del corr: correctors of CFTR F508del function in bronchial epithelial cells; CFBE cells, YFP halide quenching; stimulated with forskolin plus potentiator P3; % fluorescence drop versus neutral controls; activity (quench increase), % at 7.58 µM; 350,000 compounds, 0.36% hits;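 active = mean added fluorescence quench of at least 8% versus neutral control, with both replicates also reaching 8%; inconclusive = only one of the mean or replicate conditions met; inactive = mean below 8% and not both replicates reaching 8%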;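 note: cells transiently co-express mutant CFTR-F508del with the halide-sensitive YFP; corrector assay measuring rescue of mutant channel to the surface after 24 h compound exposure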
PAX8 inh HTS: lowers PAX8-driven luciferase in RMG-I cells | inhibition, % at 12.6 µM | RMG-I TPO-luciferase reporter, SteadyGlo, 24 h | 360,000 compounds, 1.2% hits | AID 652154;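 active = mean replicate inhibition at least 60% with every replicate also reaching 60%; inconclusive = only one of the two criteria is met; inactive = mean below 60% and not all replicates reaching 60%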;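 note: luciferase light reporting Pax8 driven TPO promoter activity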
Env fusion inh: HIV envelope-mediated fusion inhibition. HeLa-JRFL Env/CEM21 cell fusion, luciferase. inhibition, % at 12.3 µM. 360,000 compounds, 1.1% hits. AID 651610;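 active = mean replicate inhibition score of at least 50 and every replicate individually at or above 50; inconclusive = only one of the two criteria met; inactive = mean below 50 and not all replicates reaching 50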
GAA850 FXN act: activators of GAA850 frataxin (FXN) promoter; HEK293 lucGAA850 FXN promoter luciferase reporter, 24 h; percent of 10 µM SAHA response; activation, % at 6 µM; 360,000 compounds, 0.56% hits; AID 540364;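 active = activation above the average of all compounds screened plus 3 SD, cutoff fixed separately per campaign, cut at about 7.5% in these data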
Hits are given with their value; . = inactive; ? = inconclusive; / = no result shown; [ ] = another dose, or the depositor's remark. A selection: hits, their analogues and other compounds. The true share with any hit is near 2.5%.

SMILES	EWS-Fli inh	F508del corr	PAX8 inh HTS	Env fusion inh	GAA850 FXN act
CCOc1ccc(C(=O)NCCc2ccccc2)cc1	59	.	/	/	.
C[C@H](CO)N1C[C@H](C)[C@H](CN(C)Cc2ccccc2)Oc2cc(C3=CCCC3)ccc2S1(=O)=O	.	.	/	.	/
C[C@@H]1CCCCO[C@H](CN(C)S(=O)(=O)c2ccc(Cl)cc2)[C@H](C)CN([C@@H](C)CO)C(=O)c2cc(NS(=O)(=O)c3ccc(F)cc3)ccc2O1	.	.	83.1	.	/
C[C@H](CO)N1C[C@H](C)[C@H](CN(C)S(=O)(=O)c2ccc(F)cc2)OCCCC[C@H](C)Oc2ccc(NC(=O)Nc3ccc(F)cc3)cc2C1=O	.	.	75.5	.	/
CCOc1ccc(CN(C)C(=O)c2cc3ccccc3o2)cc1OC	/	.	.	.	.
COc1ccc(C2N(S(=O)(=O)c3ccc(C)cc3)CCN2S(=O)(=O)c2ccc(C)cc2)cc1	/	/	/	105	.
C[C@H]1CN([C@@H](C)CO)C(=O)c2cc(NS(C)(=O)=O)ccc2O[C@@H]1CN(C)Cc1ccc(Cl)c(Cl)c1	.	.	.	61.7[16.7 µM]	/
CCS(=O)(=O)N1CC2(CN(C(=O)CN3CCOCC3)[C@H](CO)c3c2c2ccc(OC)cc2n3C)C1	.	.	/	.	/
COCCNC(=O)C1CCCN(C(=O)c2ccc3sccc3c2)CC1 (centres undefined)	.	8.5	.	/	.
O=C(C[C@H]1C[C@H]2c3cc(NS(=O)(=O)c4ccccc4)ccc3O[C@H]2[C@@H](CO)O1)N1CCOCC1	.	.	.	.	/
C[C@H](CO)N1C[C@H](C)[C@H](CN(C)Cc2ccc(Cl)c(Cl)c2)OCCCC[C@H](C)Oc2ccc(NS(=O)(=O)c3ccc(F)cc3)cc2C1=O	.	.	97.4	88.5[16.7 µM]	/
COc1ccc(CCn2c(C3CCCCC3)nc3c(c(=O)c4ccccc4n3C)c2=O)cc1	56	.	.	.	.
Cc1ccccc1-c1ccccc1[C@H]1[C@@H](CO)N(C(=O)c2ccccc2)[C@H]1C#N	.	.	/	/	/
O=C1/C(=C\c2ccco2)SC(=S)N1c1ccc(O)cc1	.	.	90.9	/	.
CCOC(=O)C(C(C)=O)c1c(Br)c(O)c(O)c2c(C(=O)c3ccc(C)cc3)coc12 (centres undefined)	/	/	/	108	.
O=C(C[C@H]1CC[C@@H]2[C@H](COC[C@@H](O)CN2Cc2cccc(Cl)c2)O1)N1CCOCC1	.	.	.	/	/
COc1cccc(N=Nc2ccc3cccnc3c2O)c1	.	8.3	.	.	.
COc1ccc(N2CCN(C(=O)c3ccc(CS(=O)Cc4ccc(Cl)cc4)o3)CC2)cc1 (centres undefined)	.	.	.	.	.
O=C(NCCN1C(=O)S/C(=C\c2ccc(OC(F)F)cc2)C1=O)c1cnccn1	59	13	128	/	.
O=C(O)c1cccc(NC(CNS(=O)(=O)c2ccc(Cl)cc2)c2ccccc2)c1 (centres undefined)	.	.	.	.	.
COC(=O)C[C@@H]1CC[C@H]2[C@H](COc3ccc(NC(=O)Nc4ccc(C)cc4)cc3C(=O)N2C)O1	.	.	.	.	/
Cc1ccc(S(=O)(=O)N(C)C[C@@H]2Oc3ccc(NS(=O)(=O)c4ccc(F)cc4)cc3C(=O)N([C@@H](C)CO)C[C@@H]2C)cc1	.	.	.	.	/
CCCN1[C@@H]2c3ccc(C4=CCCCC4)c(=O)n3C[C@@H]2[C@@H](CO)[C@@H]1C(=O)OC	.	.	/	/	/
O=C(C[C@H]1CC[C@H]2[C@@H](COC[C@H](O)CN2C(=O)Nc2ccc(Cl)c(Cl)c2)O1)NCc1ccncc1	.	.	.	70.4[16.7 µM]	/
CO[C@H]1CN(C)C(=O)c2cc(NC(=O)c3ccc4c(c3)OCO4)ccc2OC[C@H](C)NC[C@@H]1C	.	.	.	.	/
SMILES	EWS-Fli inh	F508del corr	PAX8 inh HTS	Env fusion inh	GAA850 FXN act
O=C(Nc1csc([N+](=O)[O-])c1)Nc1c(Cl)cccc1Cl	.	.	.	.	.
COc1ccc2c(c1)[C@H]1[C@H](CO2)[C@H](c2ccccc2)[C@]2(C)C(=O)N(CC3CCCO3)CC(=O)N12 (some centres undefined)	.	.	.	.	.
C[C@H](CO)N1C[C@H](C)[C@@H](CN(C)CC2CCCC2)Oc2cc(C3=CCCCC3)ccc2S1(=O)=O	.	.	.	56.3[16.7 µM]	/
C[C@H]1CN([C@@H](C)CO)C(=O)c2cc(NC(=O)CCN3CCOCC3)ccc2O[C@H]1CN(C)S(=O)(=O)c1ccc(Cl)cc1	.	.	.	/	/
Fc1ccc(CSc2ccc(-c3ccco3)nn2)cc1	.	.	131.4	/	.
CN(C)c1cc[n+](CC[n+]2ccc(N(C)C)cc2)cc1	.	.	.	.	.
NS(=O)(=O)c1cc(C(=O)O)cc(N2CCCC2)c1Oc1ccccc1	.	.	.	.	.
C[C@@]12C(=O)Nc3ccc(Br)cc3C(=O)N1[C@H]1c3cc(Br)ccc3OC[C@@H]1[C@@H]2c1ccccc1	.	.	.	63	.
C=CCNc1nc(NCc2ccc(NC(C)=O)cc2)c2sc(-c3ccccc3)cc2n1	.	.	.	.	.
COc1ccc(OC)c(Nc2cc(C)nc3ccc(C)cc23)c1	57	12	.	.	.
CCCC(=O)Nc1ccc2c(c1)C(=O)N(C)[C@@H]1CC[C@@H](CC(=O)NCC3CCCCC3)O[C@@H]1CO2	.	.	.	.	/
COc1ccccc1NS(=O)(=O)c1cc(-c2cnc(C3CC3)o2)ccc1C	.	8.3	.	.	.
C[C@@H]1CN([C@H](C)CO)C(=O)c2cc(NC(=O)Nc3ccc(F)cc3)ccc2O[C@@H](C)CCCCO[C@H]1CN(C)C(=O)Nc1ccc(F)cc1	.	.	85.5	.	/
C[C@H](CO)N1C[C@H](C)[C@H](CN(C)C(=O)c2ccccc2F)Oc2ncc(-c3ccc(F)cc3)cc2C1=O	.	.	/	.	/
CC(C)COP(=O)(c1ccc(N(C)C)cc1)C(O)c1ccc(Br)cc1 (centres undefined)	.	.	.	56.3	.
Nc1nc2cc3c(cc2cc1C(=O)NCCc1c[nH]c2ccccc12)OCO3	59	.	.	.	/
N/C(=N\OC(=O)c1ccccc1Cl)c1ccccn1	54	.	/	/	.
O=C(C[C@H]1C=C[C@H](NC(=O)C2CCC2)[C@@H](CO)O1)Nc1nccs1	.	.	.	.	/
COc1ccc(S(=O)(=O)N2CC[C@@H]3[C@@H](CO)N(C)c4ccc(-c5ccc(F)cc5)cc4[C@@H]32)cc1	.	12	66	/	/
COc1cc2c(c(OC)c1OC)-c1ccc(N(C)CC(OC)OC)c(=O)cc1[C@@H](NC(C)=O)CC2	60.0	.	98.9	.	.
CCCOc1ccc2[nH]c(C(=O)N/N=C/c3cc(OC)c(OC)c(OC)c3)cc2c1	.	.	91.4	.	.
C[C@H]1CN([C@@H](C)CO)C(=O)c2cc(NC(=O)Nc3ccccc3)ccc2O[C@@H]1CN(C)C(=O)Nc1ccc2c(c1)OCO2	.	.	/	.	/
